Laboratory results published in article PMC10668032, “Altered binding affinity of SIX1-Q177R correlates with enhanced WNT5A and WNT pathway effector expression in Wilms tumor”.
Over roughly 33,000 sequences, “e-score” has its median near -0.05; the highest 2% begin near 0.38. This excerpt belongs to a sample that is enriched for the highest values.

Each sequence was assayed against T1, SIX1-Q177R homeodomain (human, UniProt Q15475 108-198, Q177R) (assay: universal protein binding microarray; Universal all-10-mer PBM (8x60K, AMADID 030236), 300 nM GST-tagged protein, Alexa Fluor 488 anti-GST; buffer, salt, pH and temperature not stated (as in Berger); high values mean tight binding). Details: protein: ivt; tags: N-terminal GST; dsDNA, one strand shown.
T1 sequence: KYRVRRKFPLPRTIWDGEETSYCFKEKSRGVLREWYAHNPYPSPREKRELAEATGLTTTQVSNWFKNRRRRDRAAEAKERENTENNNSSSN
Method in brief: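 Binding was expressed as 8-mer E-scores calculated with the Universal PBM Analysis Suite. The GST-tagged homeodomains, made by in vitro transcription/translation, were applied in duplicate at 300 nM final concentration to universal 'all 10-mer' protein binding microarrays (8×60K format).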

Sequence	binding signal
ACACTACC	0.421 ± 0.00623 E-score
AAGGAGTA	0.158 ± 0.0662 E-score
CCCAGGTA	0.203 ± 0.0198 E-score
CTGTTACA	0.238 ± 0.0173 E-score
ACACCTGT	0.46033 ± 0.000212 E-score
CACTCTCG	0.288 ± 0.0157 E-score
GGTCCACA	0.17 ± 0.0089 E-score
CACCCAGA	0.189 ± 0.0293 E-score
GTCGTGTA	0.438 ± 0.00933 E-score
TGTCATAA	0.1985 ± 0.00132 E-score
GGGGTTAC	0.261 ± 0.0216 E-score
GTGTACGA	0.43943 ± 0.000382 E-score
CACCTTCC	0.307 ± 0.017 E-score
CGAGGCAA	0.186 ± 0.00832 E-score
GAGACACA	0.241 ± 0.0428 E-score
CTAGCACC	0.203 ± 0.0347 E-score
AGAAACGG	0.152 ± 0.0193 E-score
ACACGGGC	0.4237 ± 0.000962 E-score
CGGTGTAG	0.487 E-score
CTAGCAAA	0.173 ± 0.0314 E-score
CACACCCC	0.402 ± 0.0285 E-score
ACCCAGTA	0.175 ± 0.0267 E-score

Sequence	binding signal
CGTAACCC	0.225 ± 0.019 E-score
AAGGGGTC	0.17 ± 0.00583 E-score
GTCCGACA	0.217 ± 0.042 E-score
ACCCCCTA	0.337 ± 0.0127 E-score
ACACGTAT	0.388 ± 0.00574 E-score
GAGGTGCA	0.192 ± 0.0287 E-score
CTCCCCCA	0.176 ± 0.0255 E-score
AGTGTTGG	0.3564 ± 0.000735 E-score
GACGGTGC	0.175 ± 0.00182 E-score
ATACCGTG	0.301 ± 0.0379 E-score
ACACGTGC	0.383 ± 0.0133 E-score
CTGGAAAC	0.178 ± 0.0277 E-score
AAGGTATC	0.251 ± 0.0701 E-score
CACTTGCC	0.227 ± 0.036 E-score
CGACACAG	0.251 ± 0.0668 E-score
CACTCCCA	0.273 ± 0.0105 E-score
CCCACCCA	0.204 ± 0.0309 E-score
GTCAACAC	0.38 ± 0.00874 E-score
CACCGACA	0.374 ± 0.0291 E-score
ACACTGCT	0.339 ± 0.0327 E-score
ACGACACC	0.487 ± 0.00563 E-score
GTAGAGTA	0.2533 ± 0.000997 E-score

Sequence	binding signal
GTGGTGTA	0.481 ± 0.00765 E-score
TCACAACA	0.195 ± 0.0326 E-score
ATACACCG	0.472 ± 0.00491 E-score
AGTTGCAC	0.208 ± 0.0144 E-score
GAGTGTCC	0.406 ± 0.00513 E-score
CTCAGCAC	0.185 ± 0.0185 E-score
CACGGCCG	0.188 ± 0.00306 E-score
ACCTAGTG	0.232 ± 0.0203 E-score
AGTGACAC	0.469 ± 0.00575 E-score
ATAGACAC	0.428 ± 0.0191 E-score
ACACGTCA	0.323 ± 0.0149 E-score
ACTACGTG	0.21 ± 0.0113 E-score
GGCGTGTA	0.4378 ± 0.00204 E-score
CTACCACA	0.154 ± 0.0418 E-score
ACCGTTGG	0.2165 ± 0.000431 E-score
CGGTATAC	0.165 ± 0.00282 E-score
GTACCTAC	0.152 ± 0.0312 E-score
CTGATCCC	0.232 ± 0.00636 E-score
ACACAGTG	0.259 ± 0.0202 E-score
GACGCCCC	0.182 ± 0.00373 E-score
GAGTGACA	0.242 ± 0.00566 E-score
AAGGTGTC	0.4706 ± 0.00267 E-score

Sequence	binding signal
CATAGCAC	0.195 ± 0.00827 E-score
ATTCACAC	0.348 ± 0.0127 E-score
CGTCCTAC	0.182 ± 0.018 E-score
CCAGGTAC	0.2011 ± 0.000495 E-score
AAGTGTTC	0.285 ± 0.0294 E-score
AAGTACCC	0.2054 ± 0.000912 E-score
ACACTCGT	0.351 ± 0.0272 E-score
CACGTGCC	0.225 ± 0.0142 E-score
GACCTCAC	0.161 ± 0.0365 E-score
TGACGACA	0.212 ± 0.00725 E-score
ACGTGTGG	0.218 ± 0.0138 E-score
CCCTAAGA	0.276 ± 0.0324 E-score
TCTACACA	0.194 ± 0.0545 E-score
ACGCCCCC	0.19 ± 0.00645 E-score
CGCCGACA	0.209 ± 0.0201 E-score
ACCAGACA	0.234 ± 0.0203 E-score
ACACTGAA	0.349 ± 0.00868 E-score
CCCTCGAC	0.176 ± 0.00448 E-score
AAACACTG	0.344 ± 0.0208 E-score
CGGAACCC	0.234 ± 0.0277 E-score
